Among the data in PubChem BioAssay (NCI) are growth values, retold here.

About 83,000 compounds went through this panel and 20% of them were active in at least one assay; those are over-represented in the sample as a whole.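 Treatment: one concentration, 48 hours, 96-well format. Scoring: percent growth, with anything below 10 considered active.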 Values without a mark were called inactive. Active and inactive are the calls of the source.

Among the test systems are SR leukemia; RPMI-8226 leukemia; OVCAR-8 ovarian; OVCAR-5 ovarian; OVCAR-4 ovarian; SK-OV-3 ovarian; IGROV1 ovarian; OVCAR-3 ovarian; NCI/ADR-RES ovarian; T-47D breast; BT-549 breast; MDA-MB-435 melanoma; MCF7 breast; HCT-116 colon; HCC-2998 colon; KM12 colon; MDA-MB-468 breast.
What all share (assay): NCI-60 one-dose screen, 48 h (100 = growth as untreated, 0 = no growth, -100 = all killed)
Holding throughout (details): 10 µM unless noted

On to `CSc1ccc(C(=O)Nc2ccc3nn(/C(C#N)=C/c4ccccn4)nc3c2)cc1`, for which the growth in the assay with SR leukemia was -3.69% (active); with RPMI-8226 leukemia it was -42.5% (active); with OVCAR-8 ovarian, -1.48% (active); in the assay on OVCAR-5 ovarian it was -86.2% (active); in the assay with OVCAR-4 ovarian it was 15.8%; in the assay with SK-OV-3 ovarian it was 30.8%. The growth in the assay with IGROV1 ovarian was -83% (active); in the assay on OVCAR-3 ovarian it was -92.6% (active); in the assay on NCI/ADR-RES ovarian, 2.33% (active); with T-47D breast, -26% (active); in the assay on BT-549 breast it was -90.1% (active); in the assay on MDA-MB-435 melanoma, -44.9% (active). In addition, the growth in the assay on MCF7 breast is -78.6% (active); in the assay on HCT-116 colon, -93.8% (active); in the assay with HCC-2998 colon, -99.8% (active); with KM12 colon, -43.6% (active); with MDA-MB-468 breast, -90.7% (active).

For the compound `C[C@H](Nc1nc(NCCc2ccccc2)nc2ccccc12)c1ccccc1`, the growth with SR leukemia was -64.3% (active); in the assay with RPMI-8226 leukemia, -37.5% (active); in the assay on OVCAR-8 ovarian, -78.6% (active); in the assay on OVCAR-5 ovarian it was -92.2% (active); in the assay on OVCAR-4 ovarian, -31.4% (active); in the assay with SK-OV-3 ovarian, -88.9% (active). For the same compound, the growth in the assay with IGROV1 ovarian is -84.6% (active); in the assay on OVCAR-3 ovarian it was -70.1% (active); in the assay with NCI/ADR-RES ovarian it was -73.9% (active); in the assay on T-47D breast, -55.1% (active); with BT-549 breast, -86.9% (active); in the assay with MDA-MB-435 melanoma, -88.5% (active). Moreover, the growth was -87.4% (active) in the assay with MCF7 breast; -83.7% (active) with HCT-116 colon; -98.7% (active) in the assay with HCC-2998 colon; -77.2% (active) in the assay on KM12 colon; -96.3% (active) with MDA-MB-468 breast.

For `Cc1cc(C)cc(C(=O)Nc2cccc(-c3cn(-c4ccc(S(N)(=O)=O)cc4)nn3)c2)c1`, the growth in the assay with SR leukemia was 51.6%; in the assay on RPMI-8226 leukemia, 89.8%; in the assay with OVCAR-8 ovarian, 18.7%; with OVCAR-5 ovarian, 81.5%; in the assay with OVCAR-4 ovarian it was 42.1%; in the assay on SK-OV-3 ovarian, 9.56% (active). Moreover, the growth in the assay on IGROV1 ovarian is 15.4%; with OVCAR-3 ovarian, 87.4%; in the assay on NCI/ADR-RES ovarian, 55.9%; in the assay with T-47D breast, 35%; in the assay on BT-549 breast, 67.8%; in the assay with MDA-MB-435 melanoma, 85.9%. In addition, the growth is 31.5% in the assay on MCF7 breast; 39.8% with HCT-116 colon; 49.9% in the assay on HCC-2998 colon; 36.1% in the assay on KM12 colon; 41% in the assay on MDA-MB-468 breast.

On to `O=C(N/N=C/c1ccc(-c2ccc(O)cc2)s1)c1[nH]c2ccc(Br)cc2c1-c1ccccc1`, for which the growth is -22.4% (active) in the assay with SR leukemia; -8.25% (active) with RPMI-8226 leukemia; 25.1% with OVCAR-8 ovarian; 18.7% in the assay on OVCAR-5 ovarian; 20.3% in the assay with OVCAR-4 ovarian; 31.6% in the assay with SK-OV-3 ovarian. In addition, the growth in the assay with IGROV1 ovarian is 12.9%; with OVCAR-3 ovarian, 21.4%; with NCI/ADR-RES ovarian it was -27.4% (active); in the assay on T-47D breast, 12.4%; with BT-549 breast, -12.1% (active); in the assay with MDA-MB-435 melanoma, 2.37% (active). Moreover, the growth in the assay with MCF7 breast was 6.81% (active); with HCT-116 colon it was 1.35% (active); in the assay with HCC-2998 colon it was 7.81% (active); in the assay on KM12 colon, 7.71% (active); with MDA-MB-468 breast it was 5.96% (active).

In the case of `CC1=C(C(=O)OC(C)C)C(c2cccc(O)c2)NC(=S)N1` (stereo not drawn), the growth with SR leukemia is 90.7%; in the assay with RPMI-8226 leukemia, 88.9%; in the assay with OVCAR-8 ovarian it was 104%; with OVCAR-5 ovarian, 104%; in the assay on OVCAR-4 ovarian, 98%; in the assay on SK-OV-3 ovarian, 97.9%. For the same compound, the growth in the assay on IGROV1 ovarian is 110%; with OVCAR-3 ovarian, 120%; in the assay with NCI/ADR-RES ovarian it was 105%; in the assay with T-47D breast, 93.7%; in the assay with BT-549 breast, 127%; in the assay with MDA-MB-435 melanoma, 104%. Also, the growth was 90.6% in the assay with MCF7 breast; 102% in the assay on HCT-116 colon; 105% with HCC-2998 colon; 106% with KM12 colon; 92% in the assay with MDA-MB-468 breast.

For `O=C(O)c1cccc(-c2ccc(/C=N/NC(=O)c3[nH]c4ccc(Br)cc4c3-c3ccccc3)s2)c1`, the growth with SR leukemia is 24.1%; in the assay with RPMI-8226 leukemia it was 54.2%; in the assay on OVCAR-8 ovarian, 44.9%; in the assay with OVCAR-5 ovarian, 112%; in the assay with OVCAR-4 ovarian, 42%; in the assay on SK-OV-3 ovarian it was 103%. Besides, the growth with IGROV1 ovarian is 37.9%; in the assay on OVCAR-3 ovarian, 22.3%; in the assay with NCI/ADR-RES ovarian, -22.5% (active); in the assay on T-47D breast, 54.5%; in the assay with BT-549 breast it was 49.3%; with MDA-MB-435 melanoma, 10.4%. Also, the growth with MCF7 breast is 13.7%; in the assay with HCT-116 colon it was 31.5%; in the assay on HCC-2998 colon it was 49.9%; with KM12 colon it was 21.6%; in the assay with MDA-MB-468 breast, 15.7%.

Turning to `CSc1ccc(C(=O)Nc2ccc3nnn(/C(C#N)=C/c4ccccn4)c3c2)cc1`, the growth in the assay with SR leukemia was -9.41% (active); in the assay with RPMI-8226 leukemia it was -40.8% (active); in the assay with OVCAR-8 ovarian it was 10%; in the assay on OVCAR-5 ovarian, -77.4% (active); in the assay on OVCAR-4 ovarian, 37%; with SK-OV-3 ovarian it was 64.4%. In addition, the growth in the assay with IGROV1 ovarian is -44.9% (active); in the assay with OVCAR-3 ovarian it was -30.8% (active); in the assay with NCI/ADR-RES ovarian, 11.2%; in the assay on T-47D breast it was -45.3% (active); in the assay with BT-549 breast it was -67.9% (active); in the assay on MDA-MB-435 melanoma, -20.9% (active). Also, the growth is -79% (active) in the assay with MCF7 breast; -5.03% (active) in the assay on HCT-116 colon; -76.3% (active) in the assay on HCC-2998 colon; -57.1% (active) in the assay on KM12 colon; -69.1% (active) with MDA-MB-468 breast.

Take `COc1cc(CNC(=O)/C=C/c2ccc3c(c2)OCO3)ccc1OCc1cn(-c2cccc(C(F)(F)F)c2)nn1`: the growth was 41.5% in the assay with SR leukemia; 40.9% in the assay on RPMI-8226 leukemia; -9.92% (active) in the assay with OVCAR-8 ovarian; 36.6% in the assay with OVCAR-5 ovarian; 34.9% in the assay on OVCAR-4 ovarian; 47.4% in the assay with SK-OV-3 ovarian. For the same compound, the growth in the assay on IGROV1 ovarian was 44.7%; in the assay on OVCAR-3 ovarian, 42.9%; with NCI/ADR-RES ovarian, 4.67% (active); with T-47D breast it was 17.1%; with BT-549 breast, -10.7% (active); in the assay with MDA-MB-435 melanoma it was 39.9%. The growth is 12.2% in the assay with MCF7 breast; -25.3% (active) in the assay with HCT-116 colon; 8.65% (active) in the assay on HCC-2998 colon; 48.8% in the assay on KM12 colon; -21.4% (active) in the assay on MDA-MB-468 breast.

For `Cc1c(C(=O)NNC(=O)c2ccc(Cl)cc2)nnn1-c1ccc(Cl)cc1`, the growth is 84.4% in the assay with SR leukemia; 95.7% in the assay on RPMI-8226 leukemia; 104% in the assay on OVCAR-8 ovarian; 93.6% in the assay on OVCAR-5 ovarian; 92.4% with OVCAR-4 ovarian; 82.3% in the assay on SK-OV-3 ovarian. Further, the growth was 106% in the assay on IGROV1 ovarian; 114% in the assay with OVCAR-3 ovarian; 91.3% in the assay on NCI/ADR-RES ovarian; 89.9% with T-47D breast; 94.1% in the assay on BT-549 breast; 98.5% in the assay on MDA-MB-435 melanoma. Besides, the growth in the assay with MCF7 breast was 81.2%; in the assay with HCT-116 colon it was 85.3%; in the assay with HCC-2998 colon, 109%; in the assay with KM12 colon it was 101%; in the assay with MDA-MB-468 breast, 89.4%.
